Hits are enriched below; roughly 3.4% of the tested compounds scored in any of these assays.
TEAD-YAP block: TEAD-YAP interaction inhibition | AID 1259422 | inhibition, % at 9.12 µM | HEK-TIYL cells, TEAD-Gal4/YAP UAS-luciferase luminescence | hit rate 1.4% among 640,000; in the data active = inhibition above about 32%;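 also: 0% = median of test compound wells and 100% = reference inhibitor wells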
MITF primary: inhibitors of human MITF | O75030 | AlphaScreen MITF homodimerization, bead proximity signal | inhibition, % at 2.6 µM | hit rate 0.91% among 650,000; in the data active = inhibition above about 50%;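 also: 0% = vehicle wells with protein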
Target sequence (O75030 whole entry, looked up): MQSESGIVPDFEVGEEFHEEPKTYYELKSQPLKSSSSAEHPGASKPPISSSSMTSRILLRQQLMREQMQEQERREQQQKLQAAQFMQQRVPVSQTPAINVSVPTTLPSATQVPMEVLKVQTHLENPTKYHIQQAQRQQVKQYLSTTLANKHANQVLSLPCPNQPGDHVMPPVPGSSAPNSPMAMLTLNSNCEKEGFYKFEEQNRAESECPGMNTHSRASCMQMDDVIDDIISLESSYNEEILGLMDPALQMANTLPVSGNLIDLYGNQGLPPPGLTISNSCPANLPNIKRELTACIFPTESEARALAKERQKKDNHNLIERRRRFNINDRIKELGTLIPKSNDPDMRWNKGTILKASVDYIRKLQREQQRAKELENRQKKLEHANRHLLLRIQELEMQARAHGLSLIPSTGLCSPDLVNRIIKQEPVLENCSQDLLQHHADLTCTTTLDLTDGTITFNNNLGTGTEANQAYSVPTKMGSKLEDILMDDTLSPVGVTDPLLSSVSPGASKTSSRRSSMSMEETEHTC
GPR151 ag: activators of human GPR151; AID 1508602; PathHunter beta-arrestin GPR151 cells, luminescence; hit rate 1% among 650,000; activation, % at 11.2 µM; Q8TDV0; in the data active = activation above about 4.9%;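 also: 0% = median of compound wells and 100% = cells with positive control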
FBW7 act: human FBW7 E3 ligase activation, primary screen; Q969H0; AlphaScreen FBW7–phospho-cyclin E peptide binding, activator screen; normalized activity (activation), % at 26.1 µM; hit rate 0.13% among 650,000; AID 1259310; in the data active = normalized activity above about 1.9%;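 also: purified mutant Fbw7 with reduced substrate affinity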
The depositor's hits bear a star.

SMILES	TEAD-YAP block	MITF primary	GPR151 ag	FBW7 act
Cc1ccsc1CN1CCc2nnc(CNC(=O)C3CCCN(C)C3)n2CC1 (stereo not drawn)	16	8	-1	0
NC(=O)c1[nH]ncc1Nc1nccc(-c2ccccc2)n1	-14	6	-1	0
CSc1nc(N)c2c(n1)NC1=C(C(=O)CC(C)(C)C1)C2c1cccs1 (stereo not drawn)	49*	9	0	0
FC(F)(F)c1ccc(Cn2cnc3c(Nc4ccc(N5CCOCC5)cc4)nc(N4CCOCC4)nc32)cc1	-1	10	2	0
O=C1Cc2ccccc2C2(CCN(Cc3ccc(C(=O)c4ccccc4)cc3)CC2)N1	36*	15	0	-1
CCS(=O)(=O)C1=NN2C(=N)/C(=C\c3ccc([N+](=O)[O-])o3)C(=O)N=C2S1	3	93*	0	-1
CC1=C(C(=O)OCC(C)C)C(c2ccc([N+](=O)[O-])cc2)NC(=O)N1C (stereo not drawn)	-1	-19	1	0
COc1ccc(C2CC(C(=O)N3CCCCC3)N(C)S(=O)(=O)N2)cc1 (stereo not drawn)	4	-13	3	0
COCc1ccc(-c2ccc(OC3CCNCC3)cc2)cc1	38*	-5	0	0
CCCN(C(=O)c1coc(=O)c2ccccc12)c1cccc(Cl)c1	68*	2	0	0
COC(=O)c1ccc(-c2cnc3ccc(NC4CCC(O)CC4)nn23)cc1 (stereo not drawn)	41*	-4	1	0
CN1CCN(NC(=O)c2cccc(OC(F)(F)C(F)F)c2)CC1	6	8	1	0
CCOc1ccc(C2Nc3ccccc3C(=O)N2c2ccc3ccccc3c2)cc1 (stereo not drawn)	74*	1	-7	0
Cc1ccc(S(=O)(=O)N2CCCC(N3CCOCC3)C2)cc1Cl (stereo not drawn)	7	7	2	0
COc1ccc(CCNc2nc(C)nc3sc(C)c(C)c23)cc1OC	37*	2	0	0
CCCCCCCCNC(=O)c1ccc([N+](=O)[O-])o1	35*	1	0	0
Cc1ccc2cc3cc(C(=O)N4CCN(C)CC4)oc3nc2c1	45*	-22	1	0
COc1ccc(NC(=O)/C(C#N)=C/c2ccccc2OC(C)C)cc1	51*	2	3	0
Cc1ccc(Oc2ccc(NC(=O)c3ccncc3)cc2)cc1C	36*	7	0	0
COc1ccc(CCNC(=O)c2cc(-c3cccc(OC)c3)nc3ccccc23)cc1	9	0	-2	1
CCN(CC)c1ccc2c(c1)OC(N)=C(C#N)C2c1cccnc1 (stereo not drawn)	54*	-5	0	0
CCC(=O)N(C1=C(NC)C(=O)c2ccccc2C1=O)C(C)C	85*	-10	-2	0
O=C(CSc1nnc2c(n1)[nH]c1ccccc12)Nc1ccc(C(=O)N2CCCCC2)cc1	34*	10	1	0
Cc1c(C(=O)CSc2ccccc2Cl)sc2ncnn12	2	-2	0	0
CCOc1ccccc1C(=O)Nc1nnc(CCc2ccccc2)s1	34*	-5	-2	0
SMILES	TEAD-YAP block	MITF primary	GPR151 ag	FBW7 act
CN(c1ncnc(N)c1[N+](=O)[O-])C1CCCCC1	54*	4	0	0
COC(=O)CCC(=O)Nc1ccc(F)cc1	-15	-1	1	0
CCOC(=O)C1=C(C)NC(=O)NC1c1ccc(C(C)(C)C)cc1 (stereo not drawn)	-8	2	0	0
O=c1cc(-c2ccc3c(c2)OCCO3)oc2ccc([N+](=O)[O-])cc12	-9	10	-1	0
O=C(CSc1nc(=O)n(CCCO)c2c1CCCC2)N1CCN(c2ccccc2)CC1	6	8	-1	0
CCCCCNc1sc(Cl)c([N+](=O)[O-])c1[N+](=O)[O-]	65*	13	-1	0
Cc1cc(-c2ccccc2)sc1/C(O)=C/c1nc2ccccc2[nH]c1=O	-3	0	-1	0
CN(C)c1nc2nonc2nc1Nc1cccc(Cl)c1	75*	2	2	0
COc1ccc(CCNc2nc(Nc3cc(OC)c(OC)c(OC)c3)nc3nc[nH]c23)cc1	61*	12	3	0
Oc1cc(O)c2c(c1)O[C@H](c1cc(O)c(O)c(O)c1)[C@H](O)C2	-6	87*	0	0
CN=C(NC)SCc1c(C)noc1C	3	11	0	0
CCOc1cc(/C=N/n2nnnc2N)ccc1O	-3	0	0	1
O=C(NC(=S)Nc1ccc(I)cn1)c1cccc(F)c1	-57	1	0	0
COc1cccc(/C=N/NC(=O)c2ccc(N(C)S(=O)(=O)c3ccccc3)cc2)c1O	80*	13	1	0
Cc1ccc(C)c(N2C(=O)CN(S(C)(=O)=O)CC2(C)C(=O)NC2CCCCCC2)c1 (stereo not drawn)	3	12	0	0
Cc1cc(N2CCCCC2)nc(NCCNC(=O)Nc2ccc(F)cc2F)n1	37*	0	-2	0
Cc1cccc(Nc2nn3c(=O)c4ccccc4nc3s2)c1C	-57	-6	-1	0
O=C(Nc1ccccc1)c1cccc(S(=O)(=O)N2CCCc3ccccc32)c1	3	6	3	0
O=c1c(CNCCO)cc2cc3c(cc2n1Cc1cccc(C(F)(F)F)c1)CCC3	6	8	-1	0
COc1ccc(C(=O)n2c(=S)nc3cccc(C)n32)cc1	11	-2	2	0
CCc1ccc(N2C(=O)NC(=O)/C(=C\c3cc(C)n(-c4cccnc4)c3C)C2=O)cc1	5	-17	-2	0
c1ccc(Oc2cccc(CSc3nc4ccccc4[nH]3)c2)cc1	34*	7	-1	0
O=C(CC1NCCNC1=O)Nc1ccccc1 (stereo not drawn)	-1	-7	0	0
CN(C)C1=C/C(=N/S(=O)(=O)c2ccccc2)c2ccccc2C1=O	90*	59*	2	0
CC(C)c1ccc(-c2cc(C(=O)O)c3ccccc3n2)cc1	74*	9	-5	0
SMILES	TEAD-YAP block	MITF primary	GPR151 ag	FBW7 act
COc1cc(Nc2nc(NCCCN3CCCC3=O)c3ncn(-c4ccsc4)c3n2)cc(OC)c1OC	54*	2	-1	0
CC(=O)Nc1ccc(NC(=O)COc2ccc(Br)cc2Cl)cc1	-18	-9	-1	0
COc1cccc2ccc(CN3CCc4nnc(C(C)NC(=O)C5CC5)n4CC3)nc12 (stereo not drawn)	-9	0	1	0
COc1cc(Nc2nc3ccc(C(=O)NCc4cccnc4)cc3s2)cc(OC)c1OC	42*	6	3	0
COc1cc(C2C(C#N)=C(N)N(c3ccc(C)cc3)C3=C2C(=O)CCC3)cc(OC)c1OC (stereo not drawn)	61*	10	-1	0
Cc1c(NS(=O)(=O)c2ccc([N+](=O)[O-])cc2)c(=O)n(-c2ccccc2)n1C	-4	13	0	2.0*
CC(C)(C)CN1CCN(Cc2nc(-c3ccc(F)cc3)cs2)CC1CCO (stereo not drawn)	44*	0	-2	0
Cc1cc(Cl)ccc1NC(=O)C1CC(O)CN1C(=O)OC(C)(C)C (stereo not drawn)	5	18	-1	0
COc1cccc(C(=O)N[C@H]2C[C@H]3C(=O)N[C@@H](CC(C)C)C(=O)N3C2)c1	2	6	2	0
